Screens as filed in PubChem.
In the library only some 2.3% were active in any assay of this set; here they are far more common.
Abeta rescue = compounds reversing amyloid beta toxicity in yeast. yeast expressing A-beta42, growth rescue, OD600, 48 h; response scale: 0% DMSO, 100% iron-clioquinol control. hit rate 0.063% among 410,000. Potency, µM (series often up to 46.1 µM), hits mostly activators; note: potency is the fitted concentration of half-maximal effect; nearly all actives have a fitted effect of over 55% in size
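Yeast growth medium received pinned compounds, then yeast cells expressing toxic A-beta were added; plates incubated at 30 C for 48 hr. Growth read as absorbance at 600 nm, normalized to DMSO and equimolar FeCl3 plus clioquinol controls.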
aSyn rescue = inhibitors of alpha-synuclein toxicity in yeast | Yeast expressing alpha-synuclein, growth rescue, BacTiter-Glo, 24 h | Potency, µM (highest dose often 46.1 µM), without a hit: at the highest dose growth rescue (activation), usual class: activators | hit rate 0.14% among 370,000 | AID 652106; note: potency is the fitted concentration of half-maximal effect; % of control where 0% means no effect; nearly all actives have a fitted effect of over 65% in size
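Readout is rescue of growth in alpha-synuclein-expressing yeast, so inhibitors of toxicity appear as activators. Growth after 24 hr at 30 deg C in galactose medium is quantified by luminescence.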
FUS suppressor = rescues growth of FUS-expressing yeast. S. cerevisiae FUS-expressing, growth rescue, OD600, 24 h. Potency, µM (highest dose often 76.6 µM), most hits filed as activators. hit rate 0.24% among 390,000. AID 1347120;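 note: potency is the fitted concentration of half-maximal effect; plate controls were DMSO vehicle for no effect and reference control for full effect; nearly all actives have a fitted effect of over 55% in size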
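Galactose (2%) drives FUS expression in yeast precultured in raffinose; seeding density OD 0.005. Test compounds incubated 24hr at 30C and 99% humidity before absorbance at 600 nm was measured.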
CCT chaperon mod = modulators of cytosolic chaperonin (CCT/TRiC) activity | hit rate 0.3% among 360,000 | activity change, % (test concentration not listed), hits read low | purified chaperonin ATPase assay, HTRF ADP detection, 30 min; in the data active = activity change below about -30%; note: % is set by controls: 0 for no effect and ±100 for the full control effect
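Enzyme 40 or 20 nM (batch-dependent) in Tris pH 7.4/KCl/MgCl2/DTT; cpd 76 uM single point; ATP 10 uM; 30 min 37 °C; Transcreener ADP HTRF detection, 30 min RT; ratio 665/615.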
Mm-Cpn inhibitor = inhibitors of Methanococcus maripaludis chaperonin TRiC (MmCpn) | AID 504842 | purified Mm-Cpn ATPase, ADP Transcreener TR-FRET | Potency, µM (doses to about 76.9 µM), for inactives: at the top dose activity, negative = inhibition, actives largely listed as inhibitors | hit rate 0.031% among 330,000; note: potency is the fitted concentration of half-maximal effect; % is set by controls: 0 for no effect and ±100 for the full control effect; nearly all actives have a fitted effect of over 80% in size
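Eu-cryptate anti-ADP/ADP-d2 competition gives a ratio inversely related to ADP. Enzyme at 25 nM was pre-exposed to compound for 10 min, then given 10 uM ATP for 30 min, 37°C throughout.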
TDP-43 yeast inh = inhibitors of TDP-43 toxicity in yeast; TDP-43 expressing yeast growth rescue, BacTiter-Glo, 24 h; Potency, µM (highest dose often 46.1 µM), without a hit: top-dose growth rescue (activation), hits mostly activators; hit rate 1.8% among 410,000; note: potency is the fitted concentration of half-maximal effect; % of control where 0% means no effect; nearly all actives have a fitted effect of over 50% in size
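Growth rescue of TDP-43-toxic yeast measured as ATP luminescence (BacTiter-Glo). Cells grown to mid-log in raffinose, induced in galactose at OD600=0.02, exposed to compound 24 hr at 30 deg C.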
Active calls of the source: *; i = inactive; u = inconclusive; x = no result given; [ ] = remark or other dose. Unless noted, calls come from the whole dose curve; as a rule, active = well fitted curve in the direction sought with a large enough effect; inconclusive = small, poorly fitted or top-dose-only effect, or another doubt; inactive = no such curve, though single readings can be large; an effect the other way counts as inactive or inconclusive.

SMILES	Abeta rescue	aSyn rescue	FUS suppressor	CCT chaperon mod	Mm-Cpn inhibitor	TDP-43 yeast inh
Cc1c(NS(C)(=O)=O)cccc1-c1nc2cccnc2s1	i	-3%	i	0	2%	13%
Cc1cc2ncn(/N=C/c3ccc([N+](=O)[O-])o3)c2cc1C	i	u	i	-4	2%	8.9µM*
Clc1cccc(CNc2ccn3nc(-c4ccc(OCc5ccccc5)cc4)cc3n2)c1	i	-5%	i	-3	x	-3%
FC(F)(F)c1cccc(N2CCN(c3ncnc4c3nc3n4CCCC3)CC2)c1	i	x	i	x	x	16µM*
Nn1c(SCC(=O)Nc2ccc(OCc3ccccc3)cc2)nnc1-c1cc(-c2ccc(F)cc2)n[nH]1	x	x	i	x	x	x
CC1(C)C(=O)N(OCc2ccccc2)C(C)(C)C(=O)N1OCc1ccccc1	i	4%	x	-32*	-4%	u
CCC1CCCCN1C(=O)C(=O)c1cn(CC(=O)N(CC)CC)c2ccccc12 (stereo not given)	i	0%	i	0	-1%	-5%
N=c1c2c(ccn1Cc1ccccc1)Oc1ccc3ccccc3c1C2c1ccccc1 (stereo not given)	x	x	14µM*	x	x	x
CC(=O)C1=C(c2ccc(Cl)c(Cl)c2)N(C(C)=O)n2c(C)nnc2S1	i	x	i	x	x	u
COc1ccc(CNC2CCCc3ccccc32)c(OC)c1 (stereo not given)	i	-1%	i	1	0%	-8%
CC1CCc2nc(NC(=O)c3ccco3)sc2C1 (stereo not given)	i	-16%	i	1	1%	0%
CCOC(=O)[C@]12CCCC=C1N(Cc1ccc(OC)cc1)C(=O)[C@@H]2CC(=O)NCCCN1CCCC1=O	x	x	i	x	x	x
Cc1ccc(NC(=S)Nc2cccc(-c3n[nH]c(=S)o3)c2)cc1	u	3%	u	1	50µM*	7%
COc1ccc(Cl)cc1NC(=O)CN(C)C(=O)/C=C/c1ccco1	i	5%	i	-5	-1%	28µM*
Cc1cc(C)c2oc(-c3cccc(NC(=O)COc4ccc(Cl)cc4C)c3C)nc2c1	x	1%	x	x	x	x
Cc1cc([N+](C)(C)C)cc(C)c1/C=C/c1ccnc2ccccc12	x	-40%	x	x	x	x
Cc1ccccc1NC(=S)NC(=O)/C=C/c1ccco1	i	-11%	8.9µM*	2	-3%	10µM*
CC(=O)c1c(C)nc(-c2ccc(Cl)cc2)nc1NC(=O)C(C)C	i	1%	i	-74*	-1%	-1%
O=C(COc1ccc2c(c1)CCC2)NCc1ccccc1	i	9%	x	-1	1%	11µM*
COc1ccccc1NS(=O)(=O)c1ccc(OC)c(OC)c1	i	0%	i	1	0%	19%
CCc1ccc(-n2nc(C)c3c(C)cc(=O)n(CC(=O)Nc4ccc(C(C)=O)cc4)c32)cc1	i	x	i	x	x	6%
COc1cc(-c2nnc(COc3ccc4ccccc4c3)o2)cc(OC)c1OC	i	6%	x	-7	-1%	28µM*
CN1CC(O)([C@H](Cc2ccccc2)NC(=O)OC(C)(C)C)OCC1C(=O)NCc1cccc2ccccc12 (stereo not given in full)	x	x	i	x	x	x
O=S(=O)(c1ccccc1)c1nc(NCc2ccccc2)sc1Cl	i	-1%	x	-2	-9%	20µM*
COc1cc(F)c(C2=CC(=O)C[C@H](c3ccc4c(c3)OCO4)C2)cc1F	i	-2%	i	-1	0%	13µM*
SMILES	Abeta rescue	aSyn rescue	FUS suppressor	CCT chaperon mod	Mm-Cpn inhibitor	TDP-43 yeast inh
N#Cc1cnn2c(-c3ccccc3)ccnc12	i	10%	i	-29	x	4%
Cc1nc(NCCc2ccccc2)c2oc3ccccc3c2n1	i	-16%	i	-2	0%	11µM*
CN(C(=O)C1CCCN(c2ncnc3c2nc2n3CCCCC2)C1)c1cccc(Cl)c1 (stereo not given)	i	0%	i	2	2%	16µM*
Cc1nc(-n2[nH]c3c(c2=O)CCCC3)[nH]c(=O)c1Cc1ccccc1	u	u	u	0	-1%	10µM*
c1ccc2[nH]c(NN=C3CCCCCC3)nc2c1	i	0%	i	0	0%	-5%
Cc1ccc(S(=O)(=O)c2c(N)n(-c3ccccc3)c3nc4ccccc4nc23)cc1	i	-10%	i	-35*	-3%	-2%
O=C(NNc1cc(Cl)cc(Cl)c1)C1CCC1	i	1%	i	1	1%	0%
CCn1cc2nc(SCC(=O)Nc3ccc(OC)c(Cl)c3)n(Cc3ccc(OC)cc3)c(=O)c2n1	i	x	i	x	x	0%
Cc1ccc(CN2CCCCC(NC(=O)c3cccc(F)c3)C2=O)cc1 (stereo not given)	x	x	i	x	x	x
COc1cc2[nH]c(C(=O)N3CCc4ccccc4C3)cc2c(OC)c1OC	i	-16%	i	0	-2%	22µM*
COc1ccc(S[C@]2(C(=O)N3CCOCC3)CC(=O)N[C@@H]2c2ccc(OC)cc2)cc1	x	x	i	x	x	x
Cc1noc(C)c1C(=O)N1CCC(n2nnc3ncccc32)CC1	x	x	i	x	x	x
CNc1ccccc1C(C)(C)c1cc(-c2cccc([N+](=O)[O-])c2)no1	11µM*	8%	i	0	-3%	28%
CC(C)C[C@@H](CCCc1ccccc1)CCC(=O)N(c1ccccc1)c1ccccc1	x	x	i	x	x	x
O=S(=O)(NCc1ccccc1Cl)c1ccc(-c2cnc(C3CC3)o2)cc1	i	x	i	x	x	22µM*
Cc1ccc(CSCCC(=O)NCc2ccc(F)cc2Cl)cc1	i	x	i	x	x	22µM*
C[C@H](CO)N1C[C@H](C)[C@@H](CN(C)C(=O)Nc2ccc(C(F)(F)F)cc2)Oc2c(NC(=O)Nc3ccccc3)cccc2C1=O	i	-15%	u	0	1%	7%
COc1cc(C)ccc1OCCSc1nc2ccc(NC(=O)c3cccs3)cc2s1	i	x	i	x	x	18%
CCCCCn1c(N2CCC(Cc3ccccc3)CC2)nc2c1c(=O)[nH]c(=O)n2C	i	-46%	u	-2	x	-67%
CCC(=NCc1ccc(Cl)c(Cl)c1)c1nc(-c2ccco2)oc1O	i	9%	i	-1	0%	14µM*
COc1ccc(C(O)c2nc(-c3ccc(F)c(Cl)c3)cs2)cc1 (stereo not given)	u	13µM*	i	2	x	11µM*
Cc1ccc(C2=NOC(=O)/C2=C\c2ccccc2)cc1	u	13%	i	0	x	25µM*
Clc1ccc(-c2cc3nc(NCc4cccc(Cl)c4)ccn3n2)cc1	i	-42%	i	-1	x	35µM*
CCN1C(=O)CSC1=Nc1ccc(Cl)c(Cl)c1	i	-17%	i	3	-2%	13µM*
